Assay results as given in PubChem BioAssay (EPA / NIEHS).
Activity calls are given as the source filed them. How the source made its calls: active means hit-call score of the fitted dose curve at least 0.9, where 1 is the maximum; inconclusive means response in the unintended direction; inactive means score below 0.9.

Assay: IUF_NPC2-5_cytotoxicity_120hr: Cytotoxicity Assessment at 120 hours in the Leibniz Research Institute for Environmental Medicine (IUF) Neural Progenitor Cell Migration and Differentiation Assay (NPC2-5) (AID 2284307);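 on AC50: LDH released into supernatant as membrane damage marker via resorufin fluorescence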
Description: IUF_NPC2-5 is a cell-based, multiplexed assay that uses hNPC, a human primary neural progenitor cells, with measurements taken at 72 or 120 hours after chemical dosing in a 96-well plate. Human neural progenitor cells (hNPC) are generated from human fetal brain cortex at gestational week (GW) 16-19. In the neural progenitor cell migration and differentiation assay (NPC2-5), hNPCs grown as spheres are plated on an extracellular matrix and migrate and differentiate out of the sphere core. The processes radial glia migration, neuronal and oligodendrocyte migration as well as neuronal differentiation, neuronal morphology and oligodendrocyte differentiation are studied using automated phase contrast imaging and automated fluorescence imaging in combination with high content image analysis. In parallel, the cell viability is assessed using an alamar blue viability assay and the cytotoxicity using a lactate dehydrogenase dependent membrane integrity assay.IUF_NPC2-5_cytotoxicity_120hr is one of 12 assay components measured from the IUF_NPC2-5 assay. It is designed to measure cytotoxicity at 120hr due to loss of membrane integrity. LDH measurements are performed from medium supernatants of each well and are based on the reduction of resazurin to resorufin measured as fluorescence signal (relative fluorescence unit) in a multiplate reader. Data from the IUF_NPC2-5_cytotoxicity_120hr component was analyzed at the endpoint IUF_NPC2-5_cytotoxicity_120hr in the positive analysis fitting direction relative to the dynamic range and baseline of activity. Using a type of viability reporter, gain-of-signal activity can be used to understand cytotoxicity effects.
Culture protocol: After the cell expansion period the cells are cultured for up to four weeks in which they are passaged every week as described in 3.6. Between one to three days after passaging spheres at a size of 0.3 mm are picked for the test method. For the assessment of neural progenitor cell migration and differentiation, the spheres are plated on poly-D-lysine/laminin coated 96-well flat bottom plates in differentiation medium (N2) to initiate migration and differentiation. Thereby one 0.3 mm big sphere is plated in the middle of a well. The differentiation medium consists of DMEM and Ham's F12 at a ratio of 3 to 1 supplemented with 1% N2 and 1% penicillin and streptomycin. Within 5 days NPCs radially migrate out of the sphere core and differentiate into radial glia cells (nestin positive), neurons (TUBB3 positive), oligodendrocytes (O4 positive) and astrocytes (GFAP positive). Cultivation during the test method is performed at 37C and 5% CO2 at a ph of 7.2-7.6.Exposure: 0.3 mm big hNPC are plated in the already prepared test conditions. Exposure starts at day 0 of differentiation and is continued over five days of differentiation until the experiment is terminated. Cells are fed with fresh medium at day 3 of differentiation. Therefore, half of the test condition solution (e.g. solvent control or compound dilution) is replaced by freshly prepared test condition solution.Test Method: Migration distance and cytotoxicity is determined after 72 hours based on brightfield images of each well. The assay is terminated by the assessment of cell viability and cytotoxicity as well as cell fixation after 120 h. Immunocytochemistry is performed for Hoechst positive nuclei, TUBB3 positive neurons and O4 positive oligodendrocytes. On the ICC images, migration after 120 hours, neuronal and oligodendrocyte number, neuronal morphology and neuron/oligodendrocyte specific migration is assessed. immunocytochemical staining (ICC) generates an image for each sphere. The plates are scanned using an automated high content imaging device and all nuclei and their positions are determined automatically based on their intensity and size. Images are imported to the Omnisphero software to run the image analysis that measures the following endpoints. […]
For BrC1CC(Br)CC(Br)CC(Br)CC(Br)CC(Br)C1 (stereo not given), the AC50 was 4.52 µM (active). In the case of Cc1[nH]n(C)c(=O)c1C(=O)c1ccc(C(F)(F)F)cc1S(C)(=O)=O, the outcome was “inactive”. In the case of CN(C)CCCn1cc(C2=C(c3c[nH]c4ccccc34)C(=O)NC2=O)c2ccccc21, the AC50 was 8.39 µM (active). For CCCCCC(C)(CC)C(=O)NC (stereo not given), the outcome was “inactive”. In the case of CC(C)c1nn(C(=O)NC(C)(C)C)c(=O)n1N, the outcome was “inactive”. With CC(=O)N[C@@H](CC(=O)O)C(=O)O the outcome was “inactive”. In the case of C[C@@H]1CCO[C@H]2Cn3cc(C(=O)NCc4ccc(F)cc4F)c(=O)c(O)c3C(=O)N12, the outcome was “inactive”. In the case of CCCCOCCOP(=O)(O)OCCOCCCC, the outcome was “inactive”. In the case of CC(CNC(=S)[S-])NC(=S)[S-].[Zn+2] (stereo not given), the AC50 was 9.92 µM (active). With O=C1CC2(CCCC2)CC(=O)N1CCCCN1CCN(c2ncccn2)CC1 the outcome was “inactive”. With F the outcome was “inactive”. In the case of CCc1ccccc1, the outcome was “inactive”. In the case of C[C@@H]1CC[C@@H](C(C)(C)O)[C@H](O)C1, the outcome was “inactive”. For CCCCCC=C(C)C(CC)CCO (stereo not given), the outcome was “inactive”. With CC(C)O the outcome was “inactive”.
